# Assay results from PubChem BioAssay (EPA / NIEHS).
# Values joined by “and” are separate entries in the source; they are usually repeats but may differ in a detail not shown here. Equal values may be shown once. Records with an inconclusive call do not appear. More than one record can exist for a structure, and the calls need not agree. Active and inactive are the calls of the source. How the source made its calls, unless noted: active means hit-call score of the fitted dose curve at least 0.9, where 1 is the maximum; inactive means score below 0.9.
# Assays:
# [1] = read-out: Monokine induced gamma interferon (MIG), CXCL9 (gene 4283); assay: BSK_3C_MIG: BioMAP Diversity Plus: 3C Assay for Monokine induced gamma interferon (MIG) Biomarker Activity (AID 2283021); conditions: primary human endothelial cells (HUVEC); actives raise or lower the signal
# Summary of the method: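 Endothelial primary cells (human umbilical vein) are dosed with test chemical in the 3C system. MIG levels are measured by ELISA at 24 h and fitted in both directions relative to DMSO.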
# [2] = BSK_3C_SRB: Viability Assessment in the BioMAP Diversity Plus: 3C Assay (AID 2283023); conditions: primary human endothelial cells (HUVEC);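 further: fitted both ways against DMSO so a hit may be signal rise or drop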
# Summary of the method: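 Human umbilical vein endothelial cells in the 3C system, treated 24 h. Total protein measured by 0.1% sulforhodamine B staining after 10% TCA fixation, read at 560 nm; bidirectional fit versus DMSO.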
# [3] = read-out: Pselectin, SELP (gene 6403); assay: BSK_4H_Pselectin: BioMAP Diversity Plus: 4H Assay for Pselectin Biomarker Activity (AID 2283026); conditions: primary human endothelial cells (HUVEC); actives raise or lower the signal
# Summary of the method: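 Endothelial primary cells (human umbilical vein) are dosed, incubated 24 h, and assayed for surface P-selectin by ELISA; responses in either direction are fitted relative to the DMSO negative control.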
# [4] = BSK_4H_SRB: Viability Assessment in the BioMAP Diversity Plus: 4H Assay (AID 2283027); conditions: primary human endothelial cells (HUVEC);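 further: cells exposed to compound for 24 h before staining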;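 on AC50: curves fitted both ways versus DMSO so AC50 may be loss or gain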
# Summary of the method: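 HUVEC, 24 h post-dose; 10% TCA fix, 0.1% SRB stain, A560 nm. Total protein = overt cytotoxicity, parallel to biomarker read. Bidirectional fit vs DMSO baseline.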
# [5] = BSK_BE3C_SRB: Viability Assessment in the BioMAP Diversity Plus: BE3C Assay (AID 2283028); conditions: primary human bronchial epithelial cells;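 on AC50: fitted both ways so AC50 may mark signal gain or loss versus DMSO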
# Summary of the method: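 Human bronchial epithelial primary cells in confluent culture, 24 h after chemical dosing; total protein by 0.1% SRB staining after 10% TCA fixation, read at 560 nm. Bidirectional fitting versus DMSO baseline.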
# [6] = read-out: Thrombomodulin, THBD (gene 7056); assay: BSK_3C_Thrombomodulin: BioMAP Diversity Plus: 3C Assay for Thrombomodulin Biomarker Activity (AID 2283029); conditions: primary human endothelial cells (HUVEC); actives raise or lower the signal
# Summary of the method: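 Endothelial cells from umbilical vein are dosed with test chemical and incubated 24 h. Thrombomodulin is then quantified by ELISA, with DMSO serving as negative control and activity baseline.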
# [7] = read-out: Urokinase-type plasminogen activator receptor (uPAR), PLAUR (gene 5329); assay: BSK_4H_uPAR: BioMAP Diversity Plus: 4H Assay for Urokinase-type plasminogen activator receptor (uPAR) Biomarker Activity (AID 2283030); conditions: primary human endothelial cells (HUVEC); actives raise or lower the signal
# Summary of the method: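 Human umbilical vein endothelial cells in the 4H system, 24 h after chemical dosing. Cell-surface uPAR measured by ELISA, fitted in both directions versus DMSO; cytotoxicity checked by SRB total protein in parallel cultures.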
# [8] = read-out: Vascular endothelial growth factor receptor 2 (Homo sapiens) (UniProt P35968); assay: BSK_4H_VEGFRII: BioMAP Diversity Plus: 4H Assay for Vascular endothelial growth factor receptor 2 (VEGFR2) Biomarker Activity (AID 2283031); conditions: primary human endothelial cells (HUVEC); actives raise or lower the signal;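 on AC50: cell-surface VEGFR2 protein level quantified by ELISA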
# Summary of the method: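 Primary human umbilical vein endothelial cells (4H system), 24 h exposure; cell-surface VEGFR2 measured by ELISA. Bidirectional fitting versus DMSO; cytotoxicity checked in parallel by SRB total-protein staining.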
# [9] = read-out: Human Leukocyte Antigen - DR isotype (HLADR), HLA-DRA (gene 3122); assay: BSK_BE3C_HLADR: BioMAP Diversity Plus: BE3C Assay for Human Leukocyte Antigen - DR isotype (HLADR) Biomarker Activity (AID 2283032); conditions: primary human bronchial epithelial cells; actives raise or lower the signal
# Summary of the method: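 Chemicals are dosed onto BE3C bronchial epithelial cultures of human origin and left 24 h. HLA-DR is then measured by ELISA, and the endpoint is fitted in both directions using DMSO as the activity baseline.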
# [10] = read-out: Vascular cell adhesion molecule 1 (VCAM1), VCAM1 (gene 7412); assay: BSK_4H_VCAM1: BioMAP Diversity Plus: 4H Assay for Vascular cell adhesion molecule 1 (VCAM1) Biomarker Activity (AID 2283033); conditions: primary human endothelial cells (HUVEC); actives raise or lower the signal;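 on outcome: cell-surface VCAM-1 protein measured by ELISA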
# Summary of the method: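 Chemicals are added to primary human umbilical vein endothelial cells. After 24 h, VCAM-1 levels are measured by ELISA. Values come from bidirectional fitting referenced to DMSO.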
# [11] = read-out: Interferon-gamma inducible Protein 10 (IP10), CXCL10 (gene 3627); assay: BSK_BE3C_IP10: BioMAP Diversity Plus: BE3C Assay for Interferon-gamma inducible Protein 10 (IP10) Biomarker Activity (AID 2283034); conditions: primary human bronchial epithelial cells; actives raise or lower the signal
# Summary of the method: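 IP-10 quantified by ELISA serves as the endpoint. Cells: primary human bronchial epithelium, read 24 h after compound addition. Activity is derived by bidirectional fitting with DMSO as negative control.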
# [12] = read-out: Plasminogen activator inhibitor-1 (PAI1), SERPINE1 (gene 5054); assay: BSK_BE3C_PAI1: BioMAP Diversity Plus: BE3C Assay for Plasminogen activator inhibitor-1 (PAI1) Biomarker Activity (AID 2283037); conditions: primary human bronchial epithelial cells; actives raise or lower the signal
# Summary of the method: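 Values derive from bidirectional fitting against DMSO baseline of PAI-1 levels, measured by ELISA in human bronchial epithelial cells 24 h after compound addition.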
# [13] = read-out: urokinase plasminogen activator (uPA), PLAU (gene 5328); assay: BSK_BE3C_uPA: BioMAP Diversity Plus: BE3C Assay for urokinase plasminogen activator (uPA) Biomarker Activity (AID 2283038); conditions: primary human bronchial epithelial cells; actives raise or lower the signal;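 on outcome: uPA protein level quantified by ELISA in cell cultures; uPA read one day after compound addition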
# Summary of the method: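 Primary human bronchial epithelial cells, uPA measured by ELISA 24 h after dosing. Bidirectional change relative to DMSO; cytotoxicity checked in parallel cultures by sulforhodamine B total-protein staining.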
# [14] = read-out: Urokinase-type plasminogen activator receptor (uPAR), PLAUR (gene 5329); assay: BSK_BE3C_uPAR: BioMAP Diversity Plus: BE3C Assay for Urokinase-type plasminogen activator receptor (uPAR) Biomarker Activity (AID 2283039); conditions: primary human bronchial epithelial cells; actives raise or lower the signal;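 on outcome: cells exposed to compound for one day before measurement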
# Summary of the method: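 Steps: dose human primary bronchial epithelial cells, incubate 24 h, measure uPAR by ELISA, then fit gain- or loss-of-signal response bidirectionally relative to DMSO.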
# [15] = read-out: Interleukin-6 (IL6), IL6 (gene 3569); assay: BSK_CASM3C_IL6: BioMAP Diversity Plus: CASM3C Assay for Interleukin-6 (IL6) Biomarker Activity for (AID 2283040); conditions: primary human coronary artery smooth muscle cells; actives raise or lower the signal
# [16] = molecular target: human Vitamin D Receptor (VDR), VDR (gene 7421) (UniProt P11473); assay: ATG_VDR_TRANS: Attagene TRANS-FACTORIAL HepG2 Assay for human Vitamin D Receptor (VDR) (AID 2283022; active means hit-call score of the fitted dose curve at least 0.9, where 1 is the maximum)
# Summary of the method: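 HepG2 cells were transiently transfected with GAL4-UAS reporter units and a chimeric VDR-Gal4 construct, then dosed for 24 hours. Reporter mRNA was quantified by RT-PCR, fluorescent labeling, HpaI digestion and capillary electrophoresis; gain of signal analysed vs DMSO.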
# [17] = BSK_3C_Vis: BioMAP Diversity Plus: 3C Assay for Morphology Visualization (AID 2283025); conditions: primary human endothelial cells (HUVEC);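 further: fitted both ways so gain or loss versus DMSO counts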
# Summary of the method: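 Morphology read by light microscopy serves as a background control for the multiplexed 3C assay in human umbilical vein endothelial cells, taken 24 h after dosing, with DMSO as the negative control and bidirectional curve fitting.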
# [18] = read-out: Transforming growth factor beta 1 (TGFb1), TGFB1 (gene 7040); assay: BSK_BE3C_TGFb1: BioMAP Diversity Plus: BE3C Assay for Transforming growth factor beta 1 (TGFb1) Biomarker Activity (AID 2283036;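 further: TGF-b1 protein level measured by ELISA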); conditions: primary human bronchial epithelial cells; actives raise or lower the signal
# Summary of the method: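 Bronchial epithelial primary cells are treated with test chemical, then TGF-b1 is quantified by ELISA after 24 hours. Values derive from bidirectional fitting against DMSO, with cytotoxicity checked by SRB staining in parallel cultures.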
# [19] = read-out: Matrix Metallopeptidase 1 (MMP1), MMP1 (gene 4312); assay: BSK_BE3C_MMP1: BioMAP Diversity Plus: BE3C Assay for Matrix Metallopeptidase 1 (MMP1) Biomarker Activity (AID 2283024); conditions: primary human bronchial epithelial cells; actives raise or lower the signal
# Summary of the method: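 MMP1 signal, measured by ELISA after a 24 h chemical exposure of human primary bronchial epithelial cells, is analysed with bidirectional fitting using DMSO as negative control.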
# [20] = read-out: Monokine induced gamma interferon (MIG), CXCL9 (gene 4283); assay: BSK_BE3C_MIG: BioMAP Diversity Plus: BE3C Assay for Monokine induced gamma interferon (MIG) Biomarker Activity (AID 2283035); conditions: primary human bronchial epithelial cells; actives raise or lower the signal;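 further: MIG protein measured by ELISA in BE3C cultures after 24 h of dosing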
# Summary of the method: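 Dose cells (human primary bronchial epithelial), incubate 24 h, quantify MIG by ELISA, then fit concentration–response in both directions relative to DMSO control.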
# Sequence of human Vitamin D Receptor (VDR), VDR (gene 7421) (P11473 whole entry, looked up, the tested form may be a part): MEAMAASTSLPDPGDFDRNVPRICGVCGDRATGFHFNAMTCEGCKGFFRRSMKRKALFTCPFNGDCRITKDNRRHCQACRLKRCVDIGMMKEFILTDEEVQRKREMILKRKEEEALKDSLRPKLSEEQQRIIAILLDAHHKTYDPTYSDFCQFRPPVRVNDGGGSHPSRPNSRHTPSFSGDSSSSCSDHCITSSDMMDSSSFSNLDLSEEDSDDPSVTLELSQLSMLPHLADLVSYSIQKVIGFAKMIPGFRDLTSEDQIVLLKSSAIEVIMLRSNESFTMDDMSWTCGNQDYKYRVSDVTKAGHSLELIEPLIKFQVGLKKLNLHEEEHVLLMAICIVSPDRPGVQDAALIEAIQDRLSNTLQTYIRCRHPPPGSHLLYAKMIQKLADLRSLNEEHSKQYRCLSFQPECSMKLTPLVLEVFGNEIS
compound,measurement,setting,value
CN(CCO)S(=O)(=O)C(F)(F)C(F)(F)C(F)(F)C(F)(F)C(F)(F)C(F)(F)C(F)(F)C(F)(F)F,outcome,[1],inactive
same,outcome,[2],inactive
same,AC50,[3],243 nM (active)
same,outcome,[3],inactive
same,outcome,[4],inactive
same,outcome,[5],inactive
same,outcome,[6],inactive
same,outcome,[7],inactive
same,outcome,[8],inactive
same,outcome,[9],inactive
same,outcome,[10],inactive
same,outcome,[11],inactive
same,outcome,[12],inactive
same,outcome,[13],inactive
same,outcome,[14],inactive
same,outcome,[15],inactive
CCOC(OCC)C(=O)c1ccccc1,outcome,[16],inactive
Cc1ccc(C(=O)c2ccccc2)cc1,outcome,[1],inactive
same,AC50,[2],31.5 µM (active)
same,AC50,[17],38.9 µM (active)
same,AC50,[3],31200 nM (active)
same,AC50,[4],36.5 µM (active)
same,outcome,[5],inactive
same,outcome,[6],inactive
same,outcome,[7],inactive
same,outcome,[8],inactive
same,outcome,[9],inactive
same,AC50,[10],30.2 µM (active)
same,outcome,[11],inactive
same,outcome,[18],inactive
same,outcome,[12],inactive
same,outcome,[13],inactive
same,outcome,[14],inactive
same,outcome,[15],inactive
COC(=O)C(F)(F)C(F)(F)C(F)(F)C(F)(F)C(F)(F)F,outcome,[16],inactive
COc1cccc(O)c1,outcome,[1],inactive
same,outcome,[2],inactive
same,outcome,[17],inactive
same,outcome,[3],inactive
same,outcome,[4],inactive
same,outcome,[5],inactive
same,outcome,[6],inactive
same,outcome,[7],inactive
same,outcome,[8],inactive
same,outcome,[9],inactive
same,outcome,[10],inactive
same,outcome,[11],inactive
same,outcome,[18],inactive
same,outcome,[12],inactive
same,outcome,[13],inactive
same,outcome,[14],inactive
same,outcome,[15],inactive
COC1=CC(=O)C[C@@H](C)[C@]12Oc1c(Cl)c(OC)cc(OC)c1C2=O,outcome,[1],inactive
same,outcome,[2],inactive
same,outcome,[19],inactive
same,outcome,[3],inactive
same,outcome,[4],inactive
same,outcome,[5],inactive
same,outcome,[6],inactive
same,outcome,[7],inactive
same,outcome,[8],inactive
same,outcome,[9],inactive
same,outcome,[10],inactive
same,outcome,[11],inactive
same,outcome,[18],inactive
same,outcome,[12],inactive
same,outcome,[13],inactive
same,outcome,[14],inactive
same,outcome,[15],inactive
CCCC=O,outcome,[16],inactive
COC(=O)C(F)(F)C(F)(F)C(F)(F)F,outcome,[16],inactive
Cc1cncc(C)c1,outcome,[16],inactive
OCC(CO)(CBr)CBr,outcome,[1],inactive
same,outcome,[2],inactive
same,outcome,[17],inactive
same,outcome,[3],inactive
same,outcome,[4],inactive
same,outcome,[5],inactive
same,outcome,[6],inactive
same,outcome,[7],inactive
same,outcome,[8],inactive
same,outcome,[9],inactive
same,outcome,[10],inactive
same,outcome,[11],inactive
same,outcome,[18],inactive
same,outcome,[12],inactive
same,outcome,[13],inactive
same,outcome,[14],inactive
same,outcome,[15],inactive
c1cc2cccc3c4cccc5cccc(c(c1)c23)c54,outcome,[16],inactive
O=C(Nc1ccc(Cl)c(Cl)c1)c1cc(Cl)cc(Cl)c1O,outcome,[16],inactive
CCO[Si](CCC1CCC2OC2C1)(OCC)OCC (stereo not drawn),outcome,[16],inactive
C=CC(=O)OCCC(F)(F)C(F)(F)C(F)(F)C(F)(F)C(F)(F)C(F)(F)C(F)(F)C(F)(F)F,outcome,[1],inactive
same,outcome,[2],inactive
same,outcome,[3],inactive
same,outcome,[4],inactive
same,outcome,[5],inactive
same,outcome,[6],inactive
same,outcome,[7],inactive
same,outcome,[8],inactive
same,outcome,[9],inactive
same,outcome,[10],inactive
same,outcome,[11],inactive
same,outcome,[20],inactive
same,outcome,[12],inactive
same,outcome,[13],inactive
same,outcome,[14],inactive
same,outcome,[15],inactive
Oc1c(Cl)cc(Cl)cc1Sc1cc(Cl)cc(Cl)c1O,AC50,[2],15.7 µM (active) and 13.3 µM (active)
same,AC50,[3],5.81 µM (active) and 4.28 µM (active)
same,AC50,[4],23.9 µM (active) and 23.7 µM (active)
same,AC50,[5],5.25 µM (active) and 5.18 µM (active)
same,AC50,[6],11.1 µM (active)
same,outcome,[6],inactive
same,AC50,[7],20 µM (active) and 9.97 µM (active)
same,AC50,[8],5.09 µM (active) and 4.99 µM (active)
same,AC50,[9],3.56 µM (active) and 3.35 µM (active)
same,AC50,[10],12.8 µM (active)
same,AC50,[11],4.76 µM (active)
same,AC50,[12],4.59 µM (active)
same,AC50,[13],5.33 µM (active) and 5.44 µM (active)
same,AC50,[14],1.8 µM (active) and 1.83 µM (active)
same,outcome,[15],inactive
